Compound activity as filed in PubChem.
The entries come from a sample that favours hits as a whole.
Pf Dd2 growth – blocks in vitro growth of P. falciparum Dd2; P. falciparum Dd2 growth, SYBR Green, 72 h; Potency, µM (series often up to 28.9 µM), actives largely listed as inhibitors; hit rate 4.3% among 120,000; active means well fitted inhibition curve with a large enough effect; further: nearly all actives have a fitted effect of over 65% in size
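Infected erythrocytes (Dd2, 0.3% parasitemia, 2.5% hematocrit final) are added to compound in RPMI-1640/Albumax II medium, grown 72 h at 37C in low oxygen, then lysed with saponin/Triton-X containing SYBR Green and read by fluorescence.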
Numbers stand for hits; i = inactive; [ ] = remark or other dose.

SMILES	Pf Dd2 growth
COc1c(C)cnc(Cn2c(-c3ccccc3)nc(C)c(CCO)c2=O)c1C	i
COc1ccc(N2CCN(c3nc(C(=O)NCc4cccc(C)c4)cs3)CC2)cc1	3.16µM
O=C(COc1cccnc1)N[C@@H]1[C@@H]2CCO[C@@H]2[C@@H]1C1CCCC1	i
Cc1cnc(C)c(N2CCC(Oc3ccc4c(cnn4CCC(=O)O)c3)CC2)n1	i
CC(=O)N1CCC(N2CCOC[C@H]2c2ncc(-c3ccc(C(F)(F)F)cc3)[nH]2)CC1	i
CCCCN1CCN(C(=O)c2ccc3c(c2)N(S(C)(=O)=O)CC3)CC1	i
Cc1ccc(C)c(N2CCN(S(=O)(=O)c3ccc4[nH]c5c(c4c3)CCCCC5)CC2)c1	8.91µM
CC(C)CCN1CC2(CCCN(C(=O)CN3C(=O)CN(C)C3=O)C2)CCC1=O (stereo not drawn)	i
CC(C)(C)OC(=O)N1CCC(c2c(C(=O)N3CCN(c4ncccn4)CC3)cnn2-c2ccc(F)cc2F)CC1	i
O=C(c1noc2c1CCCC2)N1CCOc2ccc(CN3CCN(c4ccccn4)CC3)cc2C1	i
CCOc1ccc(C2Cn3nnc(-c4nc(-c5ccc(SC)cc5)no4)c3CO2)cc1 (stereo not drawn)	i
CC(C)NC(=O)NC1CCCc2c1cnn2-c1ccc(F)cc1F (stereo not drawn)	i
COc1ccccc1NC(=O)C1=C(C)Nc2nnnn2C1c1ccc(C(F)(F)F)cc1 (stereo not drawn)	i
O=C(c1cccnc1)N1CCCC2(C1)C(=NC1CCCCC1)NC(=O)N2c1cccnc1 (stereo not drawn)	i
COC[C@@H]1CN(C(=O)CC2=CCCCC2)C[C@H]1c1nc(C2CC2)no1	i
CC(=O)c1ccc(NC(=O)O[C@@H]2CO[C@H]3[C@@H]2OC[C@@H]3n2nnnc2SCc2ccco2)cc1	6.3µM
COc1ccc2c(CNC3CCCCCC3)c(C(=O)O)n(Cc3ccc(C)cc3)c2c1	8.9µM
CN1C[C@H](C(=O)Nc2nccs2)C[C@H]1c1cccc(C(F)(F)F)c1	2.82µM
CCc1noc(-c2cn(C3CCN(C(=O)c4ccc(OC(F)(F)F)cc4)C3)nn2)n1 (stereo not drawn)	i
CC(=O)N1CC2(CCCN2C2COC2)Cc2ccccc21 (stereo not drawn)	i
COc1ccc(CCNC(=O)CCCCn2c(=O)c3ccccc3n(CC(=O)Nc3ccccc3C)c2=O)cc1OC	i
CC[C@H]1CN(S(=O)(=O)c2ccc(OC)cc2)CC[C@H]1CC(=O)N1CCC(C(=O)OC)CC1	i
CCN(CCN(C)C)C(=O)c1coc(COc2ccc3sc(C)nc3c2)n1	i
COc1ccc(CN2CCc3nc(N4CCN(c5ccc(F)cc5)CC4)ncc3C2)c(OC)c1OC	11µM
Cc1ccc(CN2CCCN(Cc3ccncc3)C(c3ccccc3)CC(=O)NCC2)o1 (stereo not drawn)	1.78µM
SMILES	Pf Dd2 growth
O=C(c1ccco1)N1C[C@@H](CO)[C@H](c2ccncc2)C1	i
Cc1ccc(C(C)C)c(OCC(=O)Nc2nc3c(s2)CCCC3)c1	i
COc1cc2c(cc1OC)C(CNC(=O)Cc1ccccc1)N(C(=O)NC(C)C)CC2 (stereo not drawn)	i
CCCNC(=O)N[C@@H]1CCC[C@@H](C(=O)NCc2ccc(OC)cc2)CC(=O)N(C)C1	i
O=C(c1ccccn1)N1CCCN(c2cc(-c3ccc(Cl)cc3)[nH]n2)CC1	i
Cc1nc(N2CCC(C(=O)NCCc3cccs3)CC2)cc(C(F)(F)F)n1	i
CN(C)C[C@@H]1CN(S(C)(=O)=O)C[C@H]1NC(=O)CCCc1ccccc1	i
Cc1cccc(-c2ccc3c(c2)C(=O)N2CC[C@H](NC(=O)NC(C)C)C[C@H]2C(=O)N3)c1C	i
O=C(NCCc1nc2ccccc2n1Cc1ccc(Cl)cc1Cl)c1ccco1	11µM
CCN(CC)C(=O)N1CCCC(Cc2ncc(C)n2Cc2ccc(F)cc2)C1 (stereo not drawn)	3.5µM
O=C(N[C@@H]1CCC[C@@H]1C(=O)NCC1CCCCC1)c1ccncc1	i
COc1ccc(-c2nc3n(n2)C(c2ccccc2)C(C(=O)Nc2cccnc2)=C(C)N3)cc1 (stereo not drawn)	i
Cc1oc(-c2ccc(F)cc2)nc1CN1CCC2(CCCO2)CCC1=O (stereo not drawn)	i
Cc1cc(C)c2oc(-c3ccc(NC(=O)c4cc(Br)ccc4Cl)cc3)nc2c1	10µM
COc1cccc(CN2CCCC(N3CCN(c4cccc(C(F)(F)F)c4)CC3)C2)c1O (stereo not drawn)	0.398µM
Cc1ccc(NC(=O)N2CCN(c3nnnn3-c3ccccc3)CC2)cc1F	i
O=C(CCCCCn1c(=O)[nH]c2ccccc2c1=O)N1CCN(c2cccc(C(F)(F)F)c2)CC1	i
COc1cncc([C@@H](NC2CSCCSC2)C2CC(O)C2)c1 (stereo partly drawn)	i
